According to PubChem BioAssay (EPA / NIEHS):
Values joined by “and” are separate entries in the source; they are usually repeats but may differ in a detail not shown here. Equal entries are not always repeated. Records with an inconclusive call do not appear. Active and inactive are the calls of the source. The calls were made as follows: active = hit-call score of the fitted dose curve at least 0.9, where 1 is the maximum; inconclusive = response in the unintended direction; inactive = score below 0.9.

The compounds below were run against human Phosphoinositide 3-kinase alpha (PI3Ka), PIK3CA (gene 5290) (UniProt P42336) (assay: NVS_ENZ_hPI3Ka: NovaScreen (NVS) Enzymatic Assay for human Phosphoinositide 3-kinase alpha (PI3Ka) (AID 2283196)).
human Phosphoinositide 3-kinase alpha (PI3Ka), PIK3CA (gene 5290), sequence (P42336 whole entry, looked up): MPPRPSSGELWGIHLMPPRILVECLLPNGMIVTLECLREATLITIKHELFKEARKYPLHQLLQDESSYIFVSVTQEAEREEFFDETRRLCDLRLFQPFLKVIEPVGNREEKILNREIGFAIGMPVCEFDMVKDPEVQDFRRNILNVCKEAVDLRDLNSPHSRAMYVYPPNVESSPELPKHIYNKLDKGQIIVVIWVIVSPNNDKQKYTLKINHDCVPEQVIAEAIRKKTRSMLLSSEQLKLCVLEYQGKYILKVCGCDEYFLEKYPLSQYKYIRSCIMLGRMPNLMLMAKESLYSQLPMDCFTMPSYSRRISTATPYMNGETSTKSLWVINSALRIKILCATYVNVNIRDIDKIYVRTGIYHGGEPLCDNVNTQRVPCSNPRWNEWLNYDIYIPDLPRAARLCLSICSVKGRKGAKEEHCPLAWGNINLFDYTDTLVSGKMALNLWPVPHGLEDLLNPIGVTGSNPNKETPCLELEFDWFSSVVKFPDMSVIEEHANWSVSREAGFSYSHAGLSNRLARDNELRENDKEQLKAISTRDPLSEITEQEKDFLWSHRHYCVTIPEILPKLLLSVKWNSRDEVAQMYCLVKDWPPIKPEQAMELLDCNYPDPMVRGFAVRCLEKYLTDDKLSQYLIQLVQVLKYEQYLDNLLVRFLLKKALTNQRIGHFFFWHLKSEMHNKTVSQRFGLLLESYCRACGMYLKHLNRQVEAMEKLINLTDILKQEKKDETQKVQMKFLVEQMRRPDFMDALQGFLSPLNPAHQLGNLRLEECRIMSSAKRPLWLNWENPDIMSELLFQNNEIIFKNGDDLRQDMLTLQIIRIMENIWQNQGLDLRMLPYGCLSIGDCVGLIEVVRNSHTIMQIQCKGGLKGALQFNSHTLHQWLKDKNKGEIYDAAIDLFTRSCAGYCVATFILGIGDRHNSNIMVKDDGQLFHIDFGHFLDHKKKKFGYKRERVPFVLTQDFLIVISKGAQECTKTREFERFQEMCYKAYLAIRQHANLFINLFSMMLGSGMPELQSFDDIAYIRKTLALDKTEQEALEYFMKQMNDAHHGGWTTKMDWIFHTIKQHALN
Experimental: NVS_ENZ_hPI3Ka is a biochemical, single-readout assay that uses extracted gene-proteins in a cell-free assay. Measurements were taken 1 hour after chemical dosing in a 384-well plate.NVS_ENZ_hPI3Ka is one of one assay component(s) measured or calculated from the NVS_ENZ_hPI3Ka assay. It is designed to make measurements of enzyme activity, a form of enzyme reporter, as detected with fluorescence intensity signals by Fluorescence and electrophoretic mobility shift technology.Data from the assay component NVS_ENZ_hPI3Ka was analyzed into 1 assay endpoint. This assay endpoint, NVS_ENZ_hPI3Ka, was analyzed in the positive analysis fitting direction relative to DMSO as the negative control and baseline of activity. Using a type of enzyme reporter, loss-of-signal activity can be used to understand changes in the enzymatic activity as they relate to the gene PIK3CA. Furthermore, this assay endpoint can be referred to as a primary readout, because this assay has produced multiple assay endpoints where this one serves a enzymatic activity function. To generalize the intended target to other relatable targets, this assay endpoint is annotated to the kinase intended target family, where the subfamily is phosphoinositol kinase.
Binding assays used specific radioligands (tritiated, iodinated) with non-radioactive competitive displacement ligands in agonist or antagonist protocols (as indicated) and various reference compounds and inhibitors to titrate specific binding to receptors and transporters. Most enzyme assays (CYPs, kinases, phosphatases, proteases, HDACs) used recombinant protein and specific substrates (fluorescence mostly, some colorimetric and radioactive) and inhibitors, followed by a biochemical separation of substrate and product. All assays for the biochemical HTS were initially run in duplicate at a single concentration (10 uM for CYP450 assays and 25 uM for all others). Assay-chemical combinations meeting a pre-defined threshold (e.g., 30% inhibition and other criteria defined below) were then run in singleton concentration-response format with maximum concentration of 20 uM for CYPs and 50 uM for all others. Each assay was run with positive and negative controls, and concurrent controls on every plate. The follow-up (secondary) screen tested active chemical-pairs in concentration series, as well as a few additional assays not tested in the primary screen, some selected negative inactives, and several cases re-run in the concentration series for confirmatory purposes.

Structure (SMILES)	outcome	AC50
Oc1ccc(Cl)cc1Cc1ccccc1	inactive	
O=C(O)C(F)(F)C(F)(F)C(F)(F)C(F)(F)C(F)(F)C(F)(F)C(F)(F)F		11.3 µM (active)
CC[C@H](C)[C@H]1O[C@]2(C=C[C@@H]1C)C[C@@H]1C[C@@H](C/C=C(\C)[C@@H](O[C@H]3C[C@H](OC)[C@@H](O[C@H]4C[C@H](OC)[C@@H](O)[C@H](C)O4)[C@H](C)O3)[C@@H](C)/C=C/C=C3\CO[C@@H]4[C@H](O)C(C)=C[C@@H](C(=O)O1)[C@]34O)O2 (tested in a mixture with another compound)		5.57 µM (active)
N#Cc1c(Cl)c(Cl)c(Cl)c(C#N)c1Cl		33.1 µM (active)
O=[N+]([O-])/N=C1\NCCN1Cc1ccc(Cl)nc1	inactive	
CCN(CC)C(=O)SCc1ccc(Cl)cc1	inactive	
O=S(=O)(O)C(F)(F)C(F)(F)C(F)(F)C(F)(F)C(F)(F)C(F)(F)C(F)(F)C(F)(F)F		6.79 µM (active) and 4.5 µM (active) and 8.3 µM (active)
CCS(=O)(=O)c1cccnc1S(=O)(=O)NC(=O)Nc1nc(OC)cc(OC)n1	inactive	
